Among all 5,500 compounds or so, about 2,000 (36%) were called active. About 18% were inconclusive and are not listed. No stated cut-off is given here; in the data, active means normalized growth mostly below about 0.91 (no sharp cut-off); inconclusive means no clear call, values can overlap the other calls; inactive means mostly above about 0.92. This is one part of the list.
Test: chemical genetic growth profiling, strain panel (AID 1159580);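 further: tested at 20 µM; growth read once vehicle control cultures reached saturation at 30 °C; 1 = growth at the plate median or of vehicle wells; lower values mean less growth of the strain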
Details: growth OD

Measured: normalized growth

c1ccc2c(c1)CCCC2C1=NCCN1 (stereo not given)
inactive: S. cerevisiae deletion strains, locus YKL009W, strain mrt4, active compounds read low 0.995 | S. cerevisiae deletion strains, locus YKL068W, active compounds read low 1 | S. cerevisiae deletion strains, locus YKL085W, strain MDH1 (second series), active compounds read low 1.01 | S. cerevisiae deletion strains, locus YKL085W, strain MDH1, active compounds read low 1.01 | S. cerevisiae deletion strains, locus YKL160W, strain elf1, active compounds read low 1.03 | S. cerevisiae deletion strains, locus YKL190W, strain CNB1, active compounds read low 1.01 | S. cerevisiae deletion strains, locus YKR001C, strain vps1, active compounds read low 0.986 | S. cerevisiae deletion strains, locus YKR026C, strain gcn3, active compounds read low 1.02 | S. cerevisiae deletion strains, locus YKR091W, strain srl3, active compounds read low 1.03 | S. cerevisiae deletion strains, locus YLL001W, strain dnm1, active compounds read low 1.03 | S. cerevisiae deletion strains, locus YLL026W, active compounds read low 1.03 | S. cerevisiae deletion strains, locus YLL041C, strain sdh2, active compounds read low 1.04 | S. cerevisiae deletion strains, locus YLR027C, strain aat2, active compounds read low 1.02 | S. cerevisiae deletion strains, locus YLR039C, strain RIC1, active compounds read low 1.03 | S. cerevisiae deletion strains, locus YLR058C, strain SHM2, active compounds read low 1.01 | S. cerevisiae deletion strains, locus YLR102C, strain apc9, active compounds read low 1 | S. cerevisiae deletion strains, locus YLR113W, strain HOG1, active compounds read low 0.982 | S. cerevisiae deletion strains, locus YLR221C, strain rsa3, active compounds read low 1.04 | S. cerevisiae deletion strains, locus YLR258W, strain gsy2, active compounds read low 1.02 | S. cerevisiae deletion strains, locus YLR262C, strain YPT6 (second series), active compounds read low 1.04 | S. cerevisiae deletion strains, locus YLR262C, strain YPT6, active compounds read low 1.04 | S. cerevisiae deletion strains, locus YLR268W, strain sec22, active compounds read low 1.03 | S. cerevisiae deletion strains, locus YLR320W, strain mms22, active compounds read low 1.03 | S. cerevisiae deletion strains, locus YLR330W, strain CHS5, active compounds read low 1.01 | S. cerevisiae deletion strains, locus YLR342W, strain FKS1 (second series), active compounds read low 1.03 | S. cerevisiae deletion strains, locus YLR342W, strain FKS1, active compounds read low 1.02 | S. cerevisiae deletion strains, locus YLR357W, strain rsc2, active compounds read low 1.04 | S. cerevisiae deletion strains, locus YLR370C, strain arc18, active compounds read low 1.02 | S. cerevisiae deletion strains, locus YLR371W, strain rom2, active compounds read low 1.01 | S. cerevisiae deletion strains, locus YLR384C, strain iki3, active compounds read low 1.03 | S. cerevisiae deletion strains, locus YLR418C, strain cdc73, active compounds read low 0.98 | S. cerevisiae deletion strains, locus YML016C, strain PPZ1, active compounds read low 1.01 | S. cerevisiae deletion strains, locus YML032C, strain rad52, active compounds read low 1 | S. cerevisiae deletion strains, locus YML120C, strain ndi1, active compounds read low 1.01 | S. cerevisiae deletion strains, locus YML124C, strain tub3, active compounds read low 0.986 | S. cerevisiae deletion strains, locus YMR058W, strain fet3, active compounds read low 1.02 | S. cerevisiae deletion strains, locus YMR078C, strain ctf18, active compounds read low 0.997 | S. cerevisiae deletion strains, locus YMR125W, strain sto1, active compounds read low 1.03 | S. cerevisiae deletion strains, locus YMR129W, active compounds read low 1.02 | S. cerevisiae deletion strains, locus YMR205C, strain PFK2, active compounds read low 1.05 | S. cerevisiae deletion strains, locus YMR223W, strain ubp8, active compounds read low 0.985 | S. cerevisiae deletion strains, locus YMR231W, strain pep5, active compounds read low 1.02 | S. cerevisiae deletion strains, locus YMR263W, strain SAP30, active compounds read low 1.01 | S. cerevisiae deletion strains, locus YMR307W, strain GAS1, active compounds read low 1 | S. cerevisiae deletion strains, locus YNL067W, strain RPL9B, active compounds read low 1 | S. cerevisiae deletion strains, locus YNL071W, strain lat1, active compounds read low 1.03 | S. cerevisiae deletion strains, locus YNL128W, strain TEP1, active compounds read low 1.02 | S. cerevisiae deletion strains, locus YNL153C, strain GIM3, active compounds read low 1.06 | S. cerevisiae deletion strains, locus YNL175C, strain NOP13, active compounds read low 0.995 | S. cerevisiae deletion strains, locus YNL183C, strain NPR1, active compounds read low 0.953 | S. cerevisiae deletion strains, locus YNL197C, strain WHI3, active compounds read low 1 | S. cerevisiae deletion strains, locus YNL209W, strain ssb2, active compounds read low 1.02 | S. cerevisiae deletion strains, locus YNL224C, strain SQS1, active compounds read low 1 | S. cerevisiae deletion strains, locus YNL233W, strain BNI4, active compounds read low 1.01 | S. cerevisiae deletion strains, locus YNL248C, strain rpa49, active compounds read low 1.02 | S. cerevisiae deletion strains, locus YNL250W, strain rad50, active compounds read low 0.998 | S. cerevisiae deletion strains, locus YNL271C, strain bni1, active compounds read low 0.998 | S. cerevisiae deletion strains, locus YNL298W, strain CLA4, active compounds read low 1.02 | S. cerevisiae deletion strains, locus YNL307C, strain MCK1, active compounds read low 0.995 | S. cerevisiae deletion strains, locus YNL322C, strain KRE1 (second series), active compounds read low 1.03 | S. cerevisiae deletion strains, locus YNL322C, strain KRE1, active compounds read low 1.01 | S. cerevisiae deletion strains, locus YNR049C, strain mso1, active compounds read low 1.02 | S. cerevisiae deletion strains, locus YNR052C, strain pop2, active compounds read low 1.01 | S. cerevisiae deletion strains, locus YOL006C, strain TOP1, active compounds read low 0.988 | S. cerevisiae deletion strains, locus YOL012C, strain htz1 0.923 | S. cerevisiae deletion strains, locus YOL147C, strain pex11, active compounds read low 0.989 | S. cerevisiae deletion strains, locus YOR001W, strain rrp6, active compounds read low 1.02 | S. cerevisiae deletion strains, locus YOR061W, strain CKA2, active compounds read low 1.01 | S. cerevisiae deletion strains, locus YOR069W, strain VPS5, active compounds read low 1.01 | S. cerevisiae deletion strains, locus YOR070C, strain gyp1, active compounds read low 1.02 | S. cerevisiae deletion strains, locus YOR080W, strain dia2, active compounds read low 1.04 | S. cerevisiae deletion strains, locus YOR083W, strain WHI5 (second series), active compounds read low 1.02 | S. cerevisiae deletion strains, locus YOR083W, strain WHI5, active compounds read low 1.03 | S. cerevisiae deletion strains, locus YOR106W, strain vam3, active compounds read low 1.03 | S. cerevisiae deletion strains, locus YOR136W, strain idh2, active compounds read low 0.994 | S. cerevisiae deletion strains, locus YOR144C, strain elg1, active compounds read low 0.993 | S. cerevisiae deletion strains, locus YOR184W, strain ser1, active compounds read low 0.99 | S. cerevisiae deletion strains, locus YOR231W, strain MKK1, active compounds read low 0.978 | S. cerevisiae deletion strains, locus YOR265W, strain rbl2, active compounds read low 1.02 | S. cerevisiae deletion strains, locus YOR270C, strain vph1, active compounds read low 1.07 | S. cerevisiae deletion strains, locus YOR290C, strain snf2, active compounds read low 1.04 | S. cerevisiae deletion strains, locus YOR316C, strain cot1, active compounds read low 1 | S. cerevisiae deletion strains, locus YPL051W, strain arl3, active compounds read low 1.03 | S. cerevisiae deletion strains, locus YPL055C, strain LGE1, active compounds read low 0.995 | S. cerevisiae deletion strains, locus YPL078C, strain atp4, active compounds read low 1.01 | S. cerevisiae deletion strains, locus YPL106C, strain sse1, active compounds read low 1.06 | S. cerevisiae deletion strains, locus YPL240C, strain hsp82, active compounds read low 1.01 | S. cerevisiae deletion strains, locus YPL241C, strain CIN2, active compounds read low 1.01 | S. cerevisiae deletion strains, locus YPL256C, strain CLN2, active compounds read low 0.959 | S. cerevisiae deletion strains, locus YPR119W, strain clb2, active compounds read low 1.01 | S. cerevisiae deletion strains, locus YPR141C, strain kar3, active compounds read low 0.981 | S. cerevisiae deletion strains, locus YPR163C, strain tif3, active compounds read low 1 | S. cerevisiae deletion strains, locus YPR167C, strain met16, active compounds read low 1 | S. cerevisiae deletion strains, strain wtn01, active compounds read low 0.996 | S. cerevisiae strains, strain wild type, active compounds read low 1.02

— PubChem BioAssay AID1159580 (chemical genetic matrix, 2015)
